High-throughput results: PubChem BioAssay, National Center for Advancing Translational Sciences (NCATS)
In the library only some 21% were active in any assay of this set; here they are far more common.
Shiga inhibitor: A qHTS for Small Molecule Inhibitors of Shiga Toxin; 290,000 compounds, 9.2% hits; Vero cells, Shiga toxin protein synthesis inhibition reporter; AID 2315, 2010; inhibition, % at 38.7 µM; in the data active = inhibition mostly above about 28%, no sharp cut-off; inactive = mostly below about 43%; also: 0% is about no effect
Pf growth 96h: Primary qHTS for delayed death inhibitors of the malarial parasite plastid, 96 hour incubation. P. falciparum luciferase reporter growth, 96 h. Potency, µM (titrated, usually from 28.7 µM), for inactives: at the highest dose activity change, negative = inhibition, usual class: inhibitors. 320,000 compounds, 6.9% hits. AID 504834, 2011; also: potency is read from the fitted curve at half-maximal effect; % is scaled to controls: 0 for no effect and ±100 for the full control effect
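Parasite growth measured via integrated firefly luciferase reporter in P. falciparum. Infected erythrocytes at 2% hematocrit, 0.05% parasitemia final were treated 96 hours at 37 C under 5% CO2, and luminescence was read.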
Pf growth 48h: Primary qHTS for delayed death inhibitors of the malarial parasite plastid, 48 hour incubation; 310,000 compounds, 5.9% hits; Potency, µM (titrated, usually from 28.7 µM), for the others: at the top dose activity change, negative = inhibition, usual class: inhibitors; AID 504832, 2011; P. falciparum luciferase growth in erythrocytes, 48 h; also: potency is read from the fitted curve at half-maximal effect; % is scaled to controls: 0 for no effect and ±100 for the full control effect
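Compounds are pin-transferred into medium, infected erythrocytes (2% hematocrit, 0.1% parasitemia final) are added, and plates sit one parasite generation at 37 C in 5% CO2. Detection reagent is then added and luminescence measured.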
NS1 inh: qHTS Assay for Inhibitors of Influenza NS1 Protein Function | Potency, µM (titrated, usually from 46.1 µM), without a hit: top-dose activity, positive = more growth | 270,000 compounds, 0.4% hits; calls by dose curve; also: potency is read from the fitted curve at half-maximal effect; actives are rising curves; nearly all actives have a fitted effect of over 50% in size
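Recovery from NS1-induced slow growth read by OD600 in budding yeast switched to galactose assay medium (pH 6.0, -URA) at 1:100 dilution. Compound 23 nl per well; the matching strain lacking NS1 serves as control.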
CHX counter: Cycloheximide Counterscreen for Small Molecule Inhibitors of Shiga Toxin; cell reporter, cycloheximide protein synthesis inhibition counterscreen; max response, %; 300,000 compounds, 12% hits; AID 2314, 2010; in the data active = max response mostly above about 13%, no sharp cut-off; inactive = mostly below about 14%; also: read at 38.3 µM for the half of the compounds with a filed dose; 0% is about no effect
FBPA Giardia inh: qHTS Assay for Inhibitors of Fructose-1,6-bisphosphate Aldolase from Giardia Lamblia; A8B2U2; purified Giardia FBPA; Potency, µM (doses to about 59.6 µM), for the others: at the top dose activity, negative = inhibition, hits mostly inhibitors; 290,000 compounds, 0.71% hits; AID 2451, 2010; also: potency is read from the fitted curve at half-maximal effect; % is scaled to controls: 0 for no effect and ±100 for the full control effect; nearly all actives have a fitted effect of over 55% in size
Target sequence (A8B2U2 whole entry, looked up): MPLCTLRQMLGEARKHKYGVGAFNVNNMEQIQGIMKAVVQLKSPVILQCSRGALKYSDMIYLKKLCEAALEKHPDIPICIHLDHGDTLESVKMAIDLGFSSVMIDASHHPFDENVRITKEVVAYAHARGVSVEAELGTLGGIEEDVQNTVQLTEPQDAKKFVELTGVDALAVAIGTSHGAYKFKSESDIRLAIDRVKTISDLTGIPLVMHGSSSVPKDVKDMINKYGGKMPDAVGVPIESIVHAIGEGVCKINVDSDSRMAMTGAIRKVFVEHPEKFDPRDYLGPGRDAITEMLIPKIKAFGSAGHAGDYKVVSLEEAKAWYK
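Giardia FBPA (40 nM reagent) was preincubated 10 min at RT with compound (up to 57.5 uM final), then substrate plus GAPDH/TPI/NAD/arsenate coupling system with diaphorase/resazurin was added; resorufin fluorescence (525/598 nm) was read after 20 min.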
Numbers without * were called inactive; ? = inconclusive; / = no result given; [ ] = another dose, or the depositor's remark. Unless noted, calls follow the shape of the dose curve; as a rule, active = well fitted curve in the direction sought with a large enough effect; inconclusive = small, poorly fitted or top-dose-only effect, or another doubt; inactive = no such curve, though single readings can be large; an effect the other way counts as inactive or inconclusive.

SMILES	Shiga inhibitor	Pf growth 96h	Pf growth 48h	NS1 inh	CHX counter	FBPA Giardia inh
COc1ccc(OC)c(NC(=O)NNC(=O)COc2ccc([N+](=O)[O-])cc2)c1	-3	85%	12%	-46%	-4	12%
S=C1NC(C23CC4CC(CC(C4)C2)C3)=CC(c2ccc3c(c2)OCO3)N1 (stereo unspecified)	7	?	4.1µM*	/	7	?
Cc1ccc(S(=O)(=O)N2CCCC(C(=O)NCCc3ccccc3)C2)cc1 (stereo unspecified)	-1	?	-25%	0%	-2	6%
COc1cc(-c2nnc(SCC(=O)N(Cc3ccccc3)C(C)(C)C)o2)cc(OC)c1OC	4	3.7µM*	10µM*	-2%	-3	-2%
COCc1ccccc1C1=CC(=O)C[C@H](c2ccc(F)cc2)C1	/	?	49%	/	/	/
O=C(NC(=S)NCc1ccccc1)c1ccc(Br)o1	27	2%	22%	-9%	12	/
Cn1c(C[C@@H](O)c2nc3ccccc3n2C)nc2ccccc21	/	/	/	-3%	/	/
CCC(C)NC(=O)c1cn(CC)c2ccc(S(=O)(=O)N3CCCCCC3)cc2c1=O (stereo unspecified)	-6	13µM*	?	10%	-2	8%
Oc1cc(Nc2ccncc2)cc2cccnc12	/	?	12µM*	/	/	/
Cc1noc(C)c1S(=O)(=O)NCCCN1CCN(Cc2ccccc2)CC1	-17	4.7µM*	10%	2%	-4	3%
Cc1ccc(NC(=O)CCOc2ccccc2)cc1	62*	-13%	85%	-36%	54*	10%
Cc1cc2ccc3ccccc3c2cc1CN(C)C	60*	?	-25%	-5%	33*	-28%
O=C(N=C1SC2CS(=O)(=O)CC2N1Cc1ccccc1Cl)C1CCCO1 (stereo unspecified)	-5	28%	6%	-9%	8	8%
CCCc1ccc(-c2ccc(/C=C/C(=O)O)cc2)nc1	61*	?	82%	-31%	33	2%
O=Cc1cc(CCC(=O)O)ccc1O	7	?	-29%	-12%	3	-8%
CC(C)CCCCCCc1ccc(O)cc1	/	-14%	-19%	/	/	/
CCOc1ccc(OCC(=O)Nc2ccc(N3CCCCC3)cc2)cc1	4	?	0%	10%	-2	/
CN(C)CC(=O)c1ccc(-c2ccccc2)cc1	99	10%	18%	-110%	24*	-3%
Cc1cccc(C)c1C(=NCCCN(C)C)c1ccccc1	-1	4.7µM*	9.3µM*	-7%	-3	7%
Cc1ccccc1N(CC(=O)N1CCOCC1)S(C)(=O)=O	71	8%	?	-4%	9	-3%
O=c1c(-c2ccc(Cl)cc2)nc2cnc(N3CCOCC3)nc2n1C[C@H]1CCCO1	/	/	/	/	/	6%
COc1ccc(COC[C@H](C)[C@H](O)[C@@H](C)[C@H]2OC(=O)[C@@H]2C)cc1	-8	/	/	/	10	7%
CCCSc1nnc(NC(=O)Nc2ccccc2OC)s1	96*	19%	18%	0%	34*	0%
O=c1c(-c2ccccc2)c[nH]n1-c1cccc([N+](=O)[O-])c1	77*	?	?	-4%	22*	?
COc1ccc(/C=N/Nc2cc(N3CCOCC3)ncn2)c(OC)c1	1	?	-2%	3%	1	20%
SMILES	Shiga inhibitor	Pf growth 96h	Pf growth 48h	NS1 inh	CHX counter	FBPA Giardia inh
c1ccc(Cn2nnc3c(N4CCOCC4)ncnc32)cc1	19	?	-14%	-42%	8	4%
COc1ccc(C)cc1NC(=O)C(c1ccccc1)N1CCN(CC(=O)NC2CC2)CC1 (stereo unspecified)	/	2.1µM*	2.3µM*	/	/	/
CC(C)Oc1ccc(C(=O)NNC(=O)c2ccccc2C(=O)O)cc1	30	78%	23%	1%	17*	3%
COc1cccc(NC(=O)CCc2c(C)nc3nc(CNC(=O)c4cccc(F)c4)nn3c2C)c1	2	-6%	?	8%	2	/
COc1ccc(-c2n[nH]c(=S)n2-c2ccc3c(c2)OCCO3)cc1OC	50*	26%	?	9%	23*	-7%
Oc1ccc(Br)cc1-c1nc2cnccn2c1NC1CCCC1	-12	-4%	2.6µM*	-42%	-3	-8%
COCCn1c(N)c(N(Cc2ccccc2)C(=O)c2ccc3ccccc3c2)c(=O)[nH]c1=O	12	?	10µM*	/	-2	-6%
CC(=O)OC[C@@H]1O[C@@H](O/N=C2/C[C@@H](O)[C@@H](O)[C@@H]3[C@@H]4C(=O)N(Cc5ccc6c(c5)OCO6)C(=O)[C@H]4CC[C@@H]23)[C@H](OC(C)=O)[C@H](OC(C)=O)[C@@H]1OC(C)=O	/	/	/	/	/	-1%[12.9 µM]
CCc1ccc2oc(=O)cc(CN3CCC(C)CC3)c2c1	-11	2.9µM*	1.3µM*	1%	-6	3%
Cc1nn(-c2ccccc2)c(C)c1NC(=O)COc1ccc([N+](=O)[O-])cc1	/	8%	-9%	/	/	/
Cc1cc(/C=C(\C#N)C(=O)NCc2ccco2)c(C)[nH]1	9	46%	81%	6%[9.22 µM]	11	-11%
CC(C)(C)c1cc(NC(=O)c2ccc(OC3CCCC3)cc2)no1	18	12µM*	12µM*	2%	3	0%
Cc1cc(NC(=O)CN(C)S(=O)(=O)c2cnc[nH]2)ccc1Br	-5	?	-13%	-1%	8	/
Cc1cc(C)cc(-n2ncc3c2CCCC3NC(=O)c2ccccc2N2CCOCC2)c1 (stereo unspecified)	-11	-34%	?	-56%	-2	8%
Cc1ccc(C2OCC3(CO2)COC(c2ccc(C)cc2)OC3)cc1 (stereo unspecified)	-12	-101%	3%	13%	-1	10%
Cc1nn2c(c1-c1ccccc1)NC1=C(C(=O)CCC1)C2c1cccnc1 (stereo unspecified)	/	/	/	4%	/	/
OC(CNCCc1ccc(Cl)cc1)COc1cc(Cl)ccc1Cl (stereo unspecified)	-2	?	?	-4%	-1	-3%
CC(=O)c1ccc(OCCCC(=O)Nc2cc(S(=O)(=O)N3CCCCC3)ccc2C)cc1	/	13µM*	?	/	/	/
CCOC(=O)C1(Cc2ccc(OC)cc2)CCN(C(=O)CCn2cccn2)CC1	88	-13%	5%	-3%	30*	4%
COc1ccc(Cl)cc1C(=O)Nc1ccc2c(c1)OCO2	87*	/	46%	-87%	44*	-20%
COc1ccc(CN(C)CC(=O)NCC(=O)Nc2c(C)cccc2C)cc1	/	?	-11%	/	/	/
Cn1c(=O)n(C)c2cc([N+](=O)[O-])c(N3CCN(S(=O)(=O)c4ccc(C(C)(C)C)cc4)CC3)cc21	-8	?	9.3µM*	13%	1	-11%
